Assay outcomes (PubChem BioAssay)
FLuc modulator: counter-screen for miR-21 project: firefly luciferase inhibitors or activators; P08659; purified FLuc, Km substrates, luminescence inhibition; Potency, µM (highest dose often 57.5 µM), most hits filed as inhibitors; 6.9% of 360,000 active; AID 588342; note: nearly all actives have a fitted effect of over 55% in size
Target sequence (P08659 whole entry, looked up): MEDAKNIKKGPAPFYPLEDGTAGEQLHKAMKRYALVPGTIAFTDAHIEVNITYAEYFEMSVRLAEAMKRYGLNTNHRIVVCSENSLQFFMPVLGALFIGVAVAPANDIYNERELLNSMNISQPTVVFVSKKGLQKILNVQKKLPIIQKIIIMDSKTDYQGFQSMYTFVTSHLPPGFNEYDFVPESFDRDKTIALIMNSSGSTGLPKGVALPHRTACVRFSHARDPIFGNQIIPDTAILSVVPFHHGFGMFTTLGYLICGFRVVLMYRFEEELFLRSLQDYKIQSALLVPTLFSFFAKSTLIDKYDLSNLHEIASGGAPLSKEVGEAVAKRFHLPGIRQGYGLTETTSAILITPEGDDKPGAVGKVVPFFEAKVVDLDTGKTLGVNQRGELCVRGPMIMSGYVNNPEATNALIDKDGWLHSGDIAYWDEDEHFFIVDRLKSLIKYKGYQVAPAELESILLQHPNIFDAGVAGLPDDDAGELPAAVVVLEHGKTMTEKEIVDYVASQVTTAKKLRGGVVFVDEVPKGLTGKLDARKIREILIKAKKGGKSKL
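Purified P. pyralis luciferase, 10 nM final, with Km-level 10 uM D-luciferin and 10 uM ATP in 50 mM Tris acetate pH 7.5, 10 mM Mg acetate, 0.01% Tween-20, 0.05% BSA; 6-point qHTS titration about 60 µM downward; luminescence read.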
ELG1 genotox: induces genotoxicity in HEK293T cells with luciferase-tagged ELG1 | AID 504466 | 1.3% of 330,000 active | HEK293T ELG1-luciferase reporter, luminescence, 16 h | Potency, µM (titrated, usually from 46 µM), actives largely listed as activators; note: nearly all actives have a fitted effect of over 60% in size
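After overnight (16 hr) compound treatment at 37 °C, ELG1-luciferase HEK293T cells were lysed with ONE-Glo; luminescence quantified 30 min later at room temperature.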
Rab9 prom act: activates the Rab9 promoter | Huh7 Rab9 promoter-luciferase reporter, luminescence, 24 h | Potency, µM (highest dose often 9.22 µM), most hits filed as activators | 2.8% of 320,000 active; note: nearly all actives have a fitted effect of over 60% in size
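Using Huh7 cells stably transfected with Rab9 promoter–luciferase, compounds were incubated 24 h at 37 °C, 5% CO2; luciferase luminescence was read 10 min after reagent addition.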
NPC1 prom act: NPC1 promoter activation; Huh7 NPC1 promoter luciferase reporter, 24 h; Potency, µM (doses to about 9.22 µM), hits mostly activators; 2.4% of 320,000 active; AID 485313; note: nearly all actives have a fitted effect of over 60% in size
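Stable NPC1-promoter luciferase Huh7 line; cpd (DMSO) 24 h, 37 °C, 5% CO2; Amplite luciferase reagent 10 min RT; luminescence readout. qHTS format.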
SMN2 splice enh: increases expression of the SMN2 splice variant; 2.8% of 210,000 active; HEK293 SMN2-luciferase splicing reporter, luminescence, 30-36 h; Potency, µM (top dose mostly 46.1 µM), usual class: activators; note: nearly all actives have a fitted effect of over 55% in size
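qHTS luciferase splicing reporter: luminescence rises when SMN2 exon 7 is included in transfected HEK293 cells. Compound exposure lasted 30-36 h at 37C, with 4.5 mM final sodium butyrate as control, followed by a ONE-Glo read.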
Each line names hits and unclear results; the compound was inactive in the other large screens. Rows were chosen to be rich in hits. Some 7.4% of all compounds tested hit in one or more screens of this group. Calls come from the whole dose curve; as a rule, active = well fitted curve in the direction sought with a large enough effect; inconclusive = small, poorly fitted or top-dose-only effect, or another doubt; inactive = no such curve, though single readings can be large; an effect the other way counts as inactive or inconclusive.

CCc1nnc(NC(=O)c2cc(C)oc2C)s1	FLuc modulator 16.9µM (no result: SMN2 splice enh)
O=C(c1ccc2c(c1)OCCO2)N(Cc1cccnc1)c1nc2c(Cl)cccc2s1	none (no result: ELG1 genotox, Rab9 prom act, NPC1 prom act, SMN2 splice enh)
NC(=O)C1CCN(c2nc(-c3ccccc3-c3ccccc3)cs2)CC1	none (no result: SMN2 splice enh)
C(=Nc1ccc(N2CCOCC2)cc1)c1c[nH]c2ccccc12	FLuc modulator inconclusive (no result: SMN2 splice enh)
Cc1cc(C(=O)O)ccc1N=Cc1c(O)ccc2ccccc12	FLuc modulator 0.76µM (no result: SMN2 splice enh)
COc1ccc(C(=O)Nc2ccccc2C(=O)Nc2ccccn2)cc1	FLuc modulator 6.01µM, Rab9 prom act inconclusive, NPC1 prom act inconclusive (no result: SMN2 splice enh)
Cn1c(=O)n(C)c2cc(S(=O)(=O)NCc3ccccc3)ccc21	none
O=C(NCc1ccccc1)c1ccc(-c2ccccc2C(F)(F)F)o1	FLuc modulator inconclusive
O=C(N/N=C/c1ccc(-c2cccc(C(F)(F)F)c2)o1)c1ccccc1Br	FLuc modulator 21µM
Oc1ccc2ccccc2c1C=Nc1ccc(N2CCOCC2)cc1	FLuc modulator 6µM
COc1ccc(OCC(=O)Nc2cccc(C(=O)Nc3ccccc3C(=O)O)c2)cc1	FLuc modulator 23.9µM
Cc1cccc(C)c1NC(=O)CCc1nnc2ccc(N3CCCC3)nn12	none (no result: SMN2 splice enh)
CCOc1ccc(-c2cc(-c3nc(-c4ccc(C)cc4)no3)[nH]n2)cc1	FLuc modulator 21µM (no result: ELG1 genotox, Rab9 prom act, NPC1 prom act, SMN2 splice enh)
CN1C(=O)c2ccc(NC(=O)c3cccc(N4C(=O)CCC4=O)c3)cc2C1=O	none
Cc1ccc(-c2nnc(Nc3cccc(Cl)c3)c3ccccc23)cc1S(=O)(=O)NCC1CCCO1 (centres undefined)	none (no result: ELG1 genotox, Rab9 prom act, NPC1 prom act)
CCOC(=O)/C(C#N)=C/c1cc(C)n(-c2ccccc2)c1C	FLuc modulator 0.54µM, ELG1 genotox 0.65µM, Rab9 prom act 0.56µM, NPC1 prom act 3.2µM
COc1cccc(N2CC(O)=C(c3nc4ccccc4s3)C2=N)c1	FLuc modulator 21µM, ELG1 genotox inconclusive, SMN2 splice enh inconclusive
CN(C)S(=O)(=O)c1cccc(NC(=O)COC(=O)c2cc3ccccc3oc2=O)c1	FLuc modulator 13.5µM, ELG1 genotox 9.2µM, Rab9 prom act 3.16µM, NPC1 prom act 3.55µM (no result: SMN2 splice enh)
Cc1ccc(C(=O)COC(=O)CNC(=O)c2cccs2)cc1	none (no result: ELG1 genotox, Rab9 prom act, NPC1 prom act)
O=C(NCC1CCCO1)c1cc(-c2ccc(Cl)cc2Cl)on1 (centres undefined)	FLuc modulator 3.4µM, ELG1 genotox inconclusive, Rab9 prom act 2.8µM, NPC1 prom act 3.5µM, SMN2 splice enh 25µM
O=S(=O)(c1cccc2nsnc12)N1CCN(c2ccccc2F)CC1	none (no result: SMN2 splice enh)
Cc1ccc(CN2CCN(Cc3ccc(C)o3)[C@@H](C)C2)o1	none (no result: FLuc modulator, ELG1 genotox, Rab9 prom act, NPC1 prom act)
CC(=O)Nc1ccc(Nc2nnc(-c3ccc(C)c(S(N)(=O)=O)c3)c3ccccc23)cc1	none
COc1ccc(CN=C(Nc2ccccc2)SC2CC(=O)NC2=O)cc1 (centres undefined)	FLuc modulator 6.7µM, ELG1 genotox inconclusive, Rab9 prom act inconclusive, NPC1 prom act inconclusive (no result: SMN2 splice enh)
CCOc1cc2c(C#N)c(N3CCCCC3)nc(N)c2c(N)n1	FLuc modulator 15µM, ELG1 genotox inconclusive, Rab9 prom act inconclusive
COc1cc(/C=N/NC(=O)c2ccc3c(c2)OCO3)ccc1O	FLuc modulator 17µM, ELG1 genotox inconclusive (no result: SMN2 splice enh)
CCC(C)c1ccc(NC(=O)C2CCCN(c3ncccn3)C2)cc1 (centres undefined)	FLuc modulator 15µM
Cn1c(=O)c2cc(C(=O)Nc3cccc(C#N)c3)sc2c2ccccc21	none (no result: ELG1 genotox, Rab9 prom act, NPC1 prom act)
COCCN1Cc2c(sc(C)c2C)N(C(=O)c2ccccc2)C1	FLuc modulator 19µM, NPC1 prom act inconclusive
O=C(NCC1CCCO1)c1cc(-c2ccccc2)on1 (centres undefined)	FLuc modulator 15µM, ELG1 genotox 10µM, Rab9 prom act 2.5µM, NPC1 prom act 2.5µM, SMN2 splice enh 35µM
FC(F)(F)c1ccccc1Cl	none (no result: FLuc modulator, ELG1 genotox, Rab9 prom act, NPC1 prom act)
N=C1SCC(=O)N1/N=C/c1ccccc1	FLuc modulator 5.4µM
Oc1ccccc1-c1nnc(COc2ccccc2)o1	FLuc modulator 15µM, ELG1 genotox inconclusive
Cc1cc(C)c(NC(=O)Cc2csc(C)n2)c(Cl)c1	none (no result: ELG1 genotox, Rab9 prom act, NPC1 prom act)
Cc1ccc(NC(=O)ON=C2CCCC2)cc1	FLuc modulator 8.5µM, ELG1 genotox 21µM, Rab9 prom act 3.5µM, NPC1 prom act inconclusive, SMN2 splice enh inconclusive
O=C(O)c1ccc(N=NN2CCCC2)cc1	none
COc1ccc(OC)c(-c2nnc(SCC(=O)N3CCCC3)o2)c1	none (no result: SMN2 splice enh)
Cc1noc(C)c1C(=O)Nc1nnc(-c2ccccc2)s1	FLuc modulator 15µM
CC1=C(CC(=O)NCC(=O)NCC(=O)O)c2cc(F)ccc2/C1=C/c1ccc(S(C)=O)cc1 (centres undefined)	FLuc modulator inconclusive (no result: SMN2 splice enh)
Cc1cc(/C=C(\C#N)C(=O)Nc2ccccc2)c(C)n1-c1cccnc1	FLuc modulator 1.5µM, Rab9 prom act 2.8µM, NPC1 prom act inconclusive, SMN2 splice enh 5.6µM
CN(C)/C=C/C(=O)c1ccc2noc(-c3ccc(F)cc3)c2c1	FLuc modulator inconclusive (no result: SMN2 splice enh)
N#C/C(C(=O)N1CCOCC1)=C1\Nc2ccccc2S1	FLuc modulator 16.9µM, ELG1 genotox inconclusive, SMN2 splice enh inconclusive
Cc1cc(NC(=O)COc2cccc(C)c2C)no1	FLuc modulator inconclusive, ELG1 genotox inconclusive
Cc1ccc(/C=N/c2sc3c(c2C#N)CCC3)o1	FLuc modulator 1.35µM, ELG1 genotox inconclusive
Cc1ccc(O)c(N=Nc2nccs2)c1	FLuc modulator 9.5µM, ELG1 genotox 23µM (no result: SMN2 splice enh)
Cc1c(C=C2C(=O)c3ccccc3C2=O)cc(C#N)n1C	none (no result: SMN2 splice enh)
CCn1nnc2cc(C(=O)NCCc3ccccc3F)ccc21	FLuc modulator 1.1µM, ELG1 genotox inconclusive, Rab9 prom act 0.4µM, NPC1 prom act 0.32µM (no result: SMN2 splice enh)
NC(=O)c1ccccc1NCC(=O)c1ccc(Cl)cc1	FLuc modulator inconclusive (no result: SMN2 splice enh)
Cc1ccc(-n2c(=O)[nH]cc(C(=O)Nc3ccc4c(c3)OCO4)c2=O)cc1C	none
COc1ccc(NC(=O)Nc2ccc3c(c2)CCC3)cc1OC	none
CC(=O)c1ccc(-c2csc(N3CCC(C(N)=O)CC3)n2)cc1	FLuc modulator inconclusive (no result: SMN2 splice enh)
CCc1ccc(NC(=O)CSc2ccc(-c3ccco3)nn2)cc1	FLuc modulator inconclusive
CC1CCCC(NC(=O)CN2C(=O)c3cccnc3Oc3ccc(Cl)cc32)C1C (centres undefined)	none (no result: SMN2 splice enh)
